Experimental data reported in ChEMBL document CHEMBL4513216, “Probing the Open Global Health Chemical Diversity Library for Multistage-Active Starting Points for Next-Generation Antimalarials” (ACS Infect Dis, 2020).
About 2,100 (3.2%) of roughly 65,000 compounds showed an effect of 50% or more. The median lay at about -52%. Shown is part of a subset that was picked to be rich in strong results.

Test system: Plasmodium falciparum
Assay: Screen against P. falciparum Asexual Blood Stage (ABS), at 5uM
Assay type: functional, Dd2
Settings: tested at 5 uM

SMILES	INHIBITION
CN1CCO[C@@H]2CN(S(=O)(=O)c3ccccc3)CC[C@@H]2C1	33.8%
CN(C)C(=O)N1CC2(CCNCC2)c2cc(F)ccc21	-81.2%
Cc1ccc(N2CC[C@@H]3[C@@H]2CCN3C(=O)Cc2ccsc2)nn1	-93.9%
O=C(NCc1ccccc1Cl)c1[nH]nc2c1CS(=O)(=O)CC2	-148%
CCn1cc2c(n1)CN(Cc1ccc(F)cc1)CC2COCC1CC1 (stereo not drawn)	-38.3%
Cc1c[nH]nc1C1CCCN1Cc1ncc[nH]1 (stereo not drawn)	34.9%
CN(C(=O)CSc1ncc[nH]1)C1CC1	-11.8%
O=C(c1ccc(=O)[nH]n1)N1CCCC1C1CCCC1 (stereo not drawn)	-148%
Cc1cc2c(cc1C)C(NC1CC1)CCCO2 (stereo not drawn)	-3.02%
CCCc1cc(N2CCC(NC3CCC(O)CC3)CC2)nc(C)n1 (stereo not drawn)	-161%
Fc1cccc(N2CCCC3(CN(Cc4cccnc4)CCO3)C2)c1 (stereo not drawn)	66%
CN1CCOCC2(CCCN(C(=O)c3ccc(-n4cccc4)cc3)C2)C1 (stereo not drawn)	28.9%
CC(C)c1ncc2c(n1)CN(Cc1nnc(Cc3ccccc3)o1)CC2	-45.2%
CCc1c(C)nc2cc(C3CCN(Cc4ccc(F)cc4)C3)nn2c1O (stereo not drawn)	14.3%
Cc1cc(O)ncc1NS(=O)(=O)c1cccc(F)c1F	-123%
CN(C)c1nc(O)cc(C2CCN(C(=O)Cc3ccccn3)C2)n1 (stereo not drawn)	-107%
CN(C)c1ccc(C(=O)NCc2cccnc2-n2cncn2)cc1F	-20.3%
O=C(NC[C@H]1OC[C@@H](NC2CCC2)[C@@H]1O)Nc1ccccc1	-141%
O=C(NC1CC1)[C@H]1C[C@H]2OCC[C@H]2N(CC2CC2)C1	-28.3%
O=C([C@H]1CCCN1)N1CC2(CCNCC2)c2cc(Cl)ccc21	60.3%
Cc1cc2n(n1)CC(CNCc1ccc(-n3cccn3)nc1)CN2 (stereo not drawn)	15.1%
COc1ncccc1CN1CCC2(CC1)CN(c1ccccn1)CCO2	56.5%
CCN(CC)Cc1ccc(C(=O)NC2CCc3cc(Cl)ccc32)o1 (stereo not drawn)	56%

SMILES	INHIBITION
CCCN(CCC)c1ncc(S(=O)(=O)c2ccccc2)c(N)n1	-9.26%
CN(Cc1cscn1)C(=O)C(c1ccccc1)N1CCSCC1 (stereo not drawn)	13.8%
CC(=O)N1CCCN(Cc2ccon2)c2ccccc21	-22.6%
O=C1CNc2ncnc(Nc3cnn(Cc4ccc(F)cc4)c3)c2N1	-134%
c1ccc(COc2ccccc2CNC2CCc3ncnn3C2)cc1 (stereo not drawn)	69.4%
COc1c(CNC2CCOc3ccccc32)c(C(C)C)nn1C (stereo not drawn)	-20.7%
Cc1ccc(CCC(=O)N2CCOCC2)cc1Cl	-148%
Cc1nc(CN(C)C2CCN(Cc3c(C)noc3C)C2)no1 (stereo not drawn)	-19.4%
COCc1ccccc1CNc1nnc(C)c(C)c1C#N	-155%
Cc1nc(N2CCOCC2)nc2c1CCN(C(=O)N1CCCC1)CC2	-112%
O=C(Cn1cccn1)Nc1ccc(N2CCOCC2)cc1	-6.33%
Cc1cc(F)ccc1CN1CCCC(O)(CN2CCCC2)C1 (stereo not drawn)	66.7%
Clc1ccc(N2CCC(C3CCN(Cc4cccnc4)CC3)C2)nc1 (stereo not drawn)	12.7%
COc1ccc(CNCCc2cc(F)cc3c2OCOC3)cc1OC	21.3%
O=C(NCCN1CCCCC1)c1scnc1Cl	-130%
CN(C)c1ccccc1CN1CCCC(N2CCCC2=O)C1 (stereo not drawn)	-44.5%
Cc1cc(C)n(CC(C)NCCN2CCc3ccccc32)n1 (stereo not drawn)	54.7%
Cc1ccc(CN2CCc3nnc(COCCN(C)C)n3CC2)o1	-116%
CC(NCc1ccc(C(C)(C)C)cc1)c1ccc(S(C)(=O)=O)cc1 (stereo not drawn)	-7.37%
c1ccc(COc2cccc(CNC3CCc4ncnn4C3)c2)cc1 (stereo not drawn)	24.8%
OC1(CN2CCCCC2)CCN(c2nccc(C(F)(F)F)n2)C1 (stereo not drawn)	-41.9%
CC(C)CCC(=O)NC(C)c1nnc2n1CCCCC2 (stereo not drawn)	-147%
Cn1nc(C2CCCN(Cc3ccccc3)C2)c2nccnc21 (stereo not drawn)	-26.5%

SMILES	INHIBITION
COc1ccc(CN2CCC3(CC2)CCN(c2ncccn2)CC3)cc1	-85.1%
Cc1nc(C2CN(Cc3scnc3C)CCO2)cc(N(C)C)n1 (stereo not drawn)	-79.5%
COc1ccnc(N(C)Cc2csc(C)n2)n1	-49.6%
Cc1nc2c(c(N(C)Cc3ccccc3-n3cccn3)n1)CCNCC2	-3.02%
Cc1cc(NCC2CC(=O)Nc3ccccc32)nc(C)n1 (stereo not drawn)	-151%
COc1ccc([C@@H]2CN(Cc3ccncc3)C[C@H]2N(C)C)cc1	-36.3%
COc1ccc2[nH]cc(CCNC(=O)C3CCCN(C(C)=O)C3)c2c1 (stereo not drawn)	-30%
Cc1cc(C(=O)NC2CCCc3c2cnn3-c2cccc(C)c2C)[nH]n1 (stereo not drawn)	-1.74%
Cc1nc2c(c(NCCCN3CCOCC3)n1)CCN(C)C2	-73.4%
CC1(C)CC(N(Cc2cccnc2)Cc2cccnc2)CC(C)(C)N1	-5.22%
Cc1cc(CN2CCCC2Cn2cncn2)no1 (stereo not drawn)	-174%
CCc1nc(C2NC3(CCCC3)C(=O)N2CC2CC2)cs1 (stereo not drawn)	-67.6%
Cc1cc(CNC(=O)c2cnoc2C)c(C)o1	-78%
Cc1noc(CN2C[C@@H]3CC[C@H]2CN(C2Cc4ccccc4C2)C3)n1	3.93%
CCN(C(=O)CN1CCn2c(nnc2C2CC2)C1)C1=CCCCC1	-67.6%
Clc1cccc(C(CNCc2ccccn2)N2CCOCC2)c1 (stereo not drawn)	53.1%
O=C(O)C1CCCN1c1nc(-c2ccc(Cl)c(Cl)c2)cc(C(F)(F)F)n1 (stereo not drawn)	-8.45%
O=S(=O)(Cc1ccccc1CN1CC[C@H](CO)[C@H](O)C1)c1ccccc1	16.9%
CC(=O)N1CC2(CCCN(Cc3ccc(Cl)cc3)C2)Cc2ccccc21 (stereo not drawn)	-0.688%
CN(Cc1nc2ccccc2o1)CC1CCCN1c1cccnn1 (stereo not drawn)	69.3%
CC[C@H](C)[C@H](NC(=O)c1ccc(-n2cnnn2)cc1)C(=O)OC	-18.7%
OCC1CCN(C[C@@H]2CN(C3Cc4ccccc4C3)C[C@@H]2CO)CC1	66.4%
